Laboratory results: the supplement of paper PMC6555819

Columns and labels:
Test in all cases: PBM binding z-score (relative to random genomic background probes); higher = stronger binding; sequences stand for … in GC…GCGATTGACAGCGTAGAATGAAGG
[1] = test system: FXR:RXRa (NR concentration 270 nM, RXRa partner concentration 90 nM)
How it was run: (§1)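 Custom Agilent 4×180K protein-binding microarrays carried double-stranded probes, each with a 34-nt variable region. These regions held direct-repeat seeds, single-nucleotide variants, half-site ablations and random human genomic background sequences. Ligand-free nuclear receptor dimers were incubated on the arrays for 1 h, antibodies against each partner (one per run) detected binding, and scanned fluorescence was regression-normalized. Binding z-scores take the random background probes as reference.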

[2] = test system: LXRa:RXRa (NR concentration 270 nM, RXRa partner concentration 90 nM)
How it was run: as §1

[3] = test system: LXRa homodimer (NR concentration 270 nM)
How it was run: as §1

[4] = test system: LXRb:RXRa (NR concentration 270 nM, RXRa partner concentration 90 nM)
How it was run: as §1

[5] = test system: LXRb homodimer (NR concentration 270 nM)
How it was run: as §1

[6] = test system: PPARa:RXRa (NR concentration 270 nM, RXRa partner concentration 90 nM)
How it was run: as §1

[7] = test system: PPARg:RXRa (NR concentration 180 nM, RXRa partner concentration 90 nM)
How it was run: as §1

[8] = test system: PPARg:RXRa 270nM:90nM, anti-RXR (NR concentration 270 nM, RXRa partner concentration 90 nM)
How it was run: as §1

[9] = test system: PPARg:RXRa 30nM:10nM, anti-RXR (NR concentration 30 nM, RXRa partner concentration 10 nM)
How it was run: as §1

[10] = test system: PPARg:RXRa 90nM:30nM, anti-RXR (NR concentration 90 nM, RXRa partner concentration 30 nM)
How it was run: as §1

Row | Sequence | PBM binding z-score [1] | PBM binding z-score [2] | PBM binding z-score [3] | PBM binding z-score [4] | PBM binding z-score [5] | PBM binding z-score [6] | PBM binding z-score [7] | PBM binding z-score [8] | PBM binding z-score [9] | PBM binding z-score [10]
1 | CCTACTGGGCCCTCAGGTCATTGATATCAACGTT | 0.913 | 0.734 | 0.835 | 1.2 | -0.368 | 1.5 | 0.069 | 1.15 | -0.276 | 0.433
2 | ATCTCTAGGTAACCAAGTTAAGTGAATGCCGAAC | 0.211 | 0.255 | 0.398 | 0.412 | 0.551 | 0.58 | 0.376 | 0.507 | 0.346 | 0.476
3 | TCGGGTAGGTTAGGGGCATTCAGAATGGCGTCGA | 1.49 | 1.32 | 0.575 | 2.21 | 1.8 | 1.85 | 0.499 | 1.7 | 1.98 | 1.74
4 | TCTCGGAGGACACGAAGGTCACAGCTTTCCAGAG | 2.69 | 2.82 | 1.52 | 2.65 | -0.279 | 3.64 | 1.64 | 3.1 | 2.74 | 2.74
5 | GCGGCTAGGTCAACTGATGGTCAGCTAAAGCTCG | 4 | 2.78 | 0.177 | 1.99 | -0.808 | 3.56 | 2.23 | 2.36 | 0.0288 | 1.44
6 | ATCTCAAGGTAAAAGTTCAGTGAATCCCGAGGAT | 1.18 | 1.66 | 1.12 | 0.879 | 0.539 | 3.08 | 3.54 | 4.49 | 2.83 | 4.24
7 | CCTACTGGGCCACGAAAGGTTATTGATTCAGTGA | 0.471 | 1.28 | 0.5 | 1.1 | -0.501 | 2.58 | 2.37 | 2.81 | 0.563 | 1.69
8 | CAGCCTAGGTCAGGGCCTGTATAGGAGGAACGTT | 1.48 | 0.732 | -0.667 | 0.189 | -0.753 | 1.95 | 0.752 | 0.931 | -0.43 | 0.141
9 | CAAACTAGGTCAACGTCAAAGTCGGTTTGTGCCA | 3.78 | 2.64 | 0.425 | 1.92 | 0.247 | 5.24 | 8.49 | 6.68 | 4.95 | 6.72
10 | AATACAGGGTCATCGTAGTCCAGAGTACGCACAG | 7.48 | 6.18 | 2.88 | 4.83 | 1.9 | 6.32 | 7.13 | 6.38 | 2.86 | 4.99
11 | ATCTCTAGGGAAAGATAGTTCAGTGAATGCAAAT | -0.0344 | 0.192 | 0.0693 | 0.157 | 0.479 | 0.0958 | 0.337 | 0.214 | 0.232 | 0.358
12 | CCGACTAGGGCAGAAAGGTTACCATACCATCCGG | 0.259 | 0.701 | 0.0905 | 0.925 | -0.912 | 2.11 | 1.79 | 2.27 | 0.723 | 1.86
13 | TAGCCTAGGTCAGGCGGGCCAGTATAGTGTCGGC | 1.07 | 0.958 | -0.477 | 0.401 | -0.892 | 1.55 | 0.363 | 0.51 | -0.814 | -0.109
14 | ATATGTAGGTTATCGGGTCGTTCAGTTTGCGCAT | 1.16 | 1.68 | 0.76 | 1.73 | 0.781 | 3.79 | 5 | 4.95 | 2.24 | 4.25
15 | TTACCAAGGTGAAAGGTCGTAGATGCACGCCTTG | 3.65 | 3.02 | -0.241 | 2.66 | -0.86 | 5.51 | 8.66 | 8.09 | 7.58 | 8.56
16 | CCTAACGGGTCAAGGTTATAGCACGGGTGGTACG | 4.72 | 3.16 | 0.175 | 2.46 | 0.225 | 4.48 | 3.41 | 3.67 | 1.21 | 2.39
17 | CCTGCTAGGTCATAGTCAGCTAATCTACAGTATG | 3.02 | 2.11 | 0.646 | 1.7 | 0.153 | 3.12 | 1.77 | 2.14 | 0.394 | 1.32
18 | ATCTCTAGGTAAATTTCAGTGAAAGATCGATAGA | 0.175 | 0.31 | 0.359 | 0.199 | 0.934 | 0.102 | 0.408 | 0.671 | 0.581 | 0.833
19 | CCTAGTTGGTCAGGAGCTCACACACCGGATATGA | -0.0186 | -0.0451 | 0.119 | -0.266 | 0.143 | -0.0186 | 0.636 | 0.361 | -0.291 | -0.0665
20 | CAAACTAGGTCACAGATGTCAAAGTCCGTGCGTA | 3.99 | 3.51 | 0.769 | 2.81 | 0.443 | 5.44 | 8.76 | 7.33 | 5.52 | 7.25
21 | AGAATGAGGTTATCAAAGATCAGGGAAACGCTTG | 1.6 | 5.08 | -0.032 | 2.44 | -0.277 | 3.13 | 1.78 | 1.69 | 0.863 | 1.53
22 | ATATGTAGGTTACATCCGGGTCAATCAGGCTATG | 2.56 | 4.37 | 1.05 | 2.91 | 0.748 | 4.39 | 5.98 | 5.29 | 2.62 | 4.47
23 | GCAAATAGGTAATACAAGGTGAAAGTCCGATTGT | 2.27 | 2.87 | 0.422 | 0.806 | -0.48 | 1.49 | 1.02 | 1.19 | 0.599 | 0.979
24 | AATACAGTGTCATCGTAGGCCAGAGTACGCACAG | 0.397 | 1.79 | -0.224 | 0.401 | -0.022 | 0.815 | 1.05 | 0.517 | 0.42 | 0.495
